Consider 20 molecules from the supplement of paper PMC12297408.

Structures can show the parent of a compound that is named as a salt. Values without a mark were called inactive.

In the first experiment the test system is Plasmodium falciparum NF54/iGP1_RE9H ulg8 stage V gametocytes. Briefly: gametocyte viability (luciferase signal relative to DMSO control) (% of DMSO control); higher = less gametocytocidal activity, active = 50 or less. The following applies: concentration: 1 µM; exposure time: 72 h. As for the experimental part:
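Synchronous P. falciparum NF54/iGP1_RE9H ulg8 mature stage V gametocytes (day 12) were exposed to Cayman Epigenetics Screening Library compounds at 10 µM or 1 µM for 72 h at 37 °C. Viability was read as RE9H luciferase bioluminescence, normalised to DMSO plate controls (100%); 50 µM methylene blue was the positive control.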
With `CNCCN1CCC(OCc2ccccc2)CC1` [MS049 (hydrochloride)], the gametocyte viability is 84.2.

Turning to `O=C(CCCCCCC(=O)NO)NO` [Suberohydroxamic Acid], the gametocyte viability is 106.

Regarding `Cn1cc(CCn2cnc(-c3cnn(C)c3)c2-c2ccc(C#N)cc2)cn1`, the gametocyte viability is 91.3.

Turning to `CCCCc1nc2cc(/C=C/C(=O)NO)ccc2n1CCN(CC)CC`, the gametocyte viability is 76.9.

Turning to `NC(=O)[C@H](CCCN=C(N)CCl)NC(=O)c1ccccc1` [Cl-Amidine (hydrochloride)], the gametocyte viability is 104.

As for `O=C(Nc1cccc(Br)c1)c1cccc(S(=O)(=O)N2CCCCCC2)c1`, the gametocyte viability was 85.8.

Take `O=C(CCl)Nc1ccc(S(=O)(=O)c2ccc(NC(=O)CCl)cc2)cc1`: the gametocyte viability was 78.5.

With `COc1nnc2ccc(N3CCC(c4ccc(OCCN5CCN(C)C(=O)[C@H]5C)cc4)CC3)nn12`, the gametocyte viability was 93.3.

With `CN(C)c1ccc(C(=O)NCCCCCCC(=O)NO)cc1`, the gametocyte viability was 83.7.

For the molecule `COc1cc(O)c2c(c1)oc(=O)c1c3cc(O)c(O)cc3oc21` [Wedelolactone], the gametocyte viability is 89.6.

With `O=C(O)CCCc1ccccc1` [Sodium 4-Phenylbutyrate], the gametocyte viability was 90.4.

With `Nc1ccc(S(=O)(=O)NCCc2ccccc2)cc1`, the gametocyte viability was 84.2.

Take `Oc1cc(O)cc(/C=C/c2ccc(Br)cc2)c1` [4'-bromo-Resveratrol]: the gametocyte viability is 51.7.

As for `CS(=O)(=O)c1ccc(-c2cnc(NCc3ccco3)n3cnnc23)cc1`, the gametocyte viability was 88.5.

For `Nc1ccn([C@@H]2O[C@H](CO)[C@@H](O)C2(F)F)c(=O)n1` [Gemcitabine], the gametocyte viability was 91.5.

Regarding `COc1ccccc1C(=O)Nc1cc2c(cc1N1CCCC1)n(C)c(=O)n2C`, the gametocyte viability was 79.5.

Regarding `Cc1cc(C)c(CNC(=O)c2cc(-c3ccc(N4CCN(C)CC4)nc3)cc3c2c(C)cn3C(C)C)c(=O)[nH]1`, the gametocyte viability was 78.5.

`CC(C)(CNC(=O)c1cccc(-c2noc(C(F)(F)F)n2)c1)c1coc(-c2ccccc2)n1`: the gametocyte viability is 90.2.

`Nc1nccc2c1ncn2C1C=C(CO)C(O)C1O` (stereo not given) [3-Deazaneplanocin A]: the gametocyte viability is 88.8.

For `CC(C(=O)Nc1cccc(/N=C/c2c(O)ccc3ccccc23)c1)c1ccccc1` (stereo not given) [Salermide], the gametocyte viability is 88.8.

Still in this experiment, the particulars now being: concentration: 10 µM; exposure time: 72 h.
On to `CNCCN1CCC(OCc2ccccc2)CC1` [MS049 (hydrochloride)], for which the gametocyte viability is 79.7.

In the case of `O=C(CCCCCCC(=O)NO)NO` [Suberohydroxamic Acid], the gametocyte viability is 87.9.

Turning to `Cn1cc(CCn2cnc(-c3cnn(C)c3)c2-c2ccc(C#N)cc2)cn1`, the gametocyte viability is 89.1.

For `CCCCc1nc2cc(/C=C/C(=O)NO)ccc2n1CCN(CC)CC`, the gametocyte viability was 62.4.

In the case of `NC(=O)[C@H](CCCN=C(N)CCl)NC(=O)c1ccccc1` [Cl-Amidine (hydrochloride)], the gametocyte viability is 98.5.

Take `O=C(Nc1cccc(Br)c1)c1cccc(S(=O)(=O)N2CCCCCC2)c1`: the gametocyte viability is 69.8.

As to `O=C(CCl)Nc1ccc(S(=O)(=O)c2ccc(NC(=O)CCl)cc2)cc1`, the gametocyte viability is 45 (active).

Consider `COc1nnc2ccc(N3CCC(c4ccc(OCCN5CCN(C)C(=O)[C@H]5C)cc4)CC3)nn12`, for which the gametocyte viability is 90.3.

As to `CN(C)c1ccc(C(=O)NCCCCCCC(=O)NO)cc1`, the gametocyte viability is 50.5.

Turning to `COc1cc(O)c2c(c1)oc(=O)c1c3cc(O)c(O)cc3oc21` [Wedelolactone], the gametocyte viability was 81.5.

Turning to `O=C(O)CCCc1ccccc1` [Sodium 4-Phenylbutyrate], the gametocyte viability is 89.2.

With `Nc1ccc(S(=O)(=O)NCCc2ccccc2)cc1`, the gametocyte viability was 86.3.

For `Oc1cc(O)cc(/C=C/c2ccc(Br)cc2)c1` [4'-bromo-Resveratrol], the gametocyte viability is 6.07 (active).

Take `CS(=O)(=O)c1ccc(-c2cnc(NCc3ccco3)n3cnnc23)cc1`: the gametocyte viability was 91.4.

For `Nc1ccn([C@@H]2O[C@H](CO)[C@@H](O)C2(F)F)c(=O)n1` [Gemcitabine], the gametocyte viability was 85.8.

With `COc1ccccc1C(=O)Nc1cc2c(cc1N1CCCC1)n(C)c(=O)n2C`, the gametocyte viability was 65.1.

Regarding `Cc1cc(C)c(CNC(=O)c2cc(-c3ccc(N4CCN(C)CC4)nc3)cc3c2c(C)cn3C(C)C)c(=O)[nH]1`, the gametocyte viability was 62.9.

For the molecule `CC(C)(CNC(=O)c1cccc(-c2noc(C(F)(F)F)n2)c1)c1coc(-c2ccccc2)n1`, the gametocyte viability was 83.2.

`Nc1nccc2c1ncn2C1C=C(CO)C(O)C1O` (stereo not given) [3-Deazaneplanocin A]: the gametocyte viability is 88.1.

For the molecule `CC(C(=O)Nc1cccc(/N=C/c2c(O)ccc3ccccc23)c1)c1ccccc1` (stereo not given) [Salermide], the gametocyte viability was 88.4.
